Measurements: PubChem BioAssay (NCI)
This is part of a sample that, as a whole, favours compounds with a hit. Of some 83,000 tested, about 20% had one in any assay.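 The test compound was applied at a single concentration to cells in 96-well plates for 48 hours, and percent growth was recorded.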 Active and inactive are the calls of the source. How the source made its calls: active means growth percent below 10; inactive means the rest.

Key:
Test in all cases: NCI-60 one-dose screen, 48 h (100 = growth as untreated, 0 = no growth, -100 = all killed)
Conditions in all cases: 10 µM unless noted
HCT-15 colon = tested on: HCT-15 colon
HT29 colon = tested on: HT29 colon
SNB-75 CNS = tested on: SNB-75 CNS
SNB-19 CNS = tested on: SNB-19 CNS
U251 CNS = tested on: U251 CNS
PC-3 prostate = tested on: PC-3 prostate
SK-MEL-5 melanoma = tested on: SK-MEL-5 melanoma
UACC-62 melanoma = tested on: UACC-62 melanoma
LOX IMVI melanoma = tested on: LOX IMVI melanoma
SK-MEL-28 melanoma = tested on: SK-MEL-28 melanoma
SK-MEL-2 melanoma = tested on: SK-MEL-2 melanoma
EKVX NSCLC = tested on: EKVX NSCLC
SN12C renal = tested on: SN12C renal
UO-31 renal = tested on: UO-31 renal
TK-10 renal = tested on: TK-10 renal
ACHN renal = tested on: ACHN renal
CAKI-1 renal = tested on: CAKI-1 renal
A498 renal = tested on: A498 renal
CCRF-CEM leukemia = tested on: CCRF-CEM leukemia
MOLT-4 leukemia = tested on: MOLT-4 leukemia

Measured: growth

O=C(NCc1ccccc1)C(Cl)Cl
inactive: HCT-15 colon 98.2% | HT29 colon 99.2% | SNB-75 CNS 102% | SNB-19 CNS 96.7% | U251 CNS 99.4% | PC-3 prostate 101% | SK-MEL-5 melanoma 101% | UACC-62 melanoma 93.1% | LOX IMVI melanoma 101% | SK-MEL-28 melanoma 96.1% | SK-MEL-2 melanoma 96.2% | EKVX NSCLC 95.4% | SN12C renal 104% | UO-31 renal 91.5% | TK-10 renal 90.2% | ACHN renal 104% | CAKI-1 renal 96.5% | A498 renal 94.4% | CCRF-CEM leukemia 103% | MOLT-4 leukemia 101%

C[n+]1c2ccccc2nc2c(N)cc(N)cc21
active: SNB-19 CNS -5.7% | U251 CNS 8.86% | SN12C renal 5.51%
inactive: HCT-15 colon 110% | HT29 colon 84.7% | SNB-75 CNS 75.2% | PC-3 prostate 77.6% | SK-MEL-5 melanoma 56.9% | UACC-62 melanoma 93% | LOX IMVI melanoma 77.3% | SK-MEL-28 melanoma 109% | SK-MEL-2 melanoma 121% | EKVX NSCLC 65.9% | UO-31 renal 78.3% | TK-10 renal 126% | ACHN renal 96.7% | CAKI-1 renal 111% | A498 renal 121% | CCRF-CEM leukemia 58.8% | MOLT-4 leukemia 34.8%

Cc1ccc(NCCN2CCCCC2)c2c(=O)c3ccccc3sc12
inactive: HCT-15 colon 13.9% | HT29 colon 20.5% | SNB-75 CNS 38.7% | SNB-19 CNS 36% | U251 CNS 21.1% | PC-3 prostate 38.2% | SK-MEL-28 melanoma 11% | SK-MEL-2 melanoma 45.6% | EKVX NSCLC 68.6% | SN12C renal 32% | TK-10 renal 42.6% | ACHN renal 15.9% | CAKI-1 renal 38.6% | A498 renal 28.3% | CCRF-CEM leukemia 30.2% | MOLT-4 leukemia 11.4%
active: SK-MEL-5 melanoma -92.2% | UACC-62 melanoma -2.99% | LOX IMVI melanoma -50.1% | UO-31 renal -16.6%

Cc1cc(C)c(-c2cc(O)c(-c3c(C)cc(C)cc3C)cc2O)c(C)c1
active: HT29 colon 8.84% | SNB-75 CNS -10.3% | A498 renal 5.72%
inactive: HCT-15 colon 23.6% | SNB-19 CNS 45.9% | U251 CNS 25.2% | PC-3 prostate 43.2% | SK-MEL-5 melanoma 25.5% | UACC-62 melanoma 34.2% | LOX IMVI melanoma 41.8% | SK-MEL-28 melanoma 42.8% | SK-MEL-2 melanoma 66% | EKVX NSCLC 53.9% | SN12C renal 65.5% | UO-31 renal 62.1% | TK-10 renal 56.3% | ACHN renal 38.3% | CAKI-1 renal 40.4% | CCRF-CEM leukemia 18.5% | MOLT-4 leukemia 47.9%

CC(C)=CC/C=C(/C)[C@H]1CC[C@]2(C)[C@@H]1CC[C@@H]1[C@@]3(C)CC/C(=N/O)C(C)(C)[C@@H]3CC[C@]12C
inactive: HCT-15 colon 57.2% [100 µM] | HT29 colon 23.2% [100 µM] | SNB-75 CNS 69.4% [100 µM] | SNB-19 CNS 67.3% [100 µM] | U251 CNS 50.9% [100 µM] | PC-3 prostate 29.4% [100 µM] | SK-MEL-5 melanoma 18.2% [100 µM] | UACC-62 melanoma 43.1% [100 µM] | LOX IMVI melanoma 59.6% [100 µM] | SK-MEL-28 melanoma 73.3% [100 µM] | SK-MEL-2 melanoma 59.2% [100 µM] | EKVX NSCLC 72.2% [100 µM] | SN12C renal 41% [100 µM] | UO-31 renal 58.3% [100 µM] | TK-10 renal 82% [100 µM] | ACHN renal 54.3% [100 µM] | CAKI-1 renal 57.4% [100 µM] | A498 renal 88.8% [100 µM] | CCRF-CEM leukemia 38.4% [100 µM] | MOLT-4 leukemia 27.6% [100 µM]

COc1cc2c(cc1OCCCN1CCN(CCCOc3cc4c(cc3OC)C(=O)N3C[C@H](F)C[C@H]3C=N4)CC1)N=C[C@@H]1C[C@@H](F)CN1C2=O
active: HT29 colon 0.625% | SNB-75 CNS -72.3% | U251 CNS 8.39% | SK-MEL-5 melanoma -44.7% | UACC-62 melanoma -59.7% | LOX IMVI melanoma 5.06% | SK-MEL-28 melanoma -50.8% | SK-MEL-2 melanoma -20.5% | EKVX NSCLC -34.3% | TK-10 renal -52.5% | ACHN renal 7.96% | A498 renal -55% | CCRF-CEM leukemia -28.1% | MOLT-4 leukemia -16.7%
inactive: HCT-15 colon 56.6% | SNB-19 CNS 18.1% | PC-3 prostate 12.7% | SN12C renal 25.7% | UO-31 renal 11.8% | CAKI-1 renal 16.9%

Ic1ccc2[nH]cc(SSc3c[nH]c4ccc(I)cc34)c2c1
inactive: HCT-15 colon 15.6% | HT29 colon 32% | SNB-75 CNS 46.6% | SNB-19 CNS 13.3% | U251 CNS 18.3% | SK-MEL-5 melanoma 86.6% | UACC-62 melanoma 45.4% | SK-MEL-28 melanoma 40.9% | SK-MEL-2 melanoma 74% | EKVX NSCLC 23.5% | SN12C renal 42.1% | UO-31 renal 36.6% | ACHN renal 16.5% | A498 renal 40.7% | MOLT-4 leukemia 13.2%
active: PC-3 prostate 7.98% | LOX IMVI melanoma 4.6% | TK-10 renal -13.3% | CAKI-1 renal -6.92% | CCRF-CEM leukemia 8.16%

C=CCCC1(C)NC(=O)NC1=O (centres undefined)
inactive: HCT-15 colon 105% | HT29 colon 93.2% | SNB-75 CNS 89.3% | SNB-19 CNS 99.6% | U251 CNS 103% | PC-3 prostate 86.5% | SK-MEL-5 melanoma 104% | UACC-62 melanoma 99.2% | LOX IMVI melanoma 93.7% | SK-MEL-28 melanoma 106% | SK-MEL-2 melanoma 102% | EKVX NSCLC 105% | SN12C renal 97.9% | UO-31 renal 97.8% | TK-10 renal 89.9% | ACHN renal 112% | CAKI-1 renal 93.3% | A498 renal 88.5% | CCRF-CEM leukemia 85.6% | MOLT-4 leukemia 83.7%

COc1cc2c(c(OC)c1OC)-c1cc(I)c(O)cc1[C@@H](NC(C)=O)CC2
active: HCT-15 colon 4.21% | U251 CNS 7.36% | SK-MEL-5 melanoma -15.2%
inactive: HT29 colon 10.8% | SNB-75 CNS 28% | SNB-19 CNS 14.1% | PC-3 prostate 28.8% | UACC-62 melanoma 17.8% | LOX IMVI melanoma 24.4% | SK-MEL-28 melanoma 76.7% | SK-MEL-2 melanoma 53.4% | EKVX NSCLC 60.2% | SN12C renal 38.6% | UO-31 renal 25.3% | TK-10 renal 66.9% | ACHN renal 27.9% | CAKI-1 renal 30.7% | A498 renal 49.2% | CCRF-CEM leukemia 30% | MOLT-4 leukemia 33.7%

C=C(C)[C@@H]1CC[C@]2(c3ncc(C)o3)CC[C@]3(C)[C@H](CC[C@@H]4[C@@](C)(CCC#N)[C@H](C(=C)C)CC[C@]43C)[C@@H]12
active: HCT-15 colon -69.3% [100 µM] | HT29 colon -69.8% [100 µM] | SNB-75 CNS -86.8% [100 µM] | SNB-19 CNS -95% [100 µM] | U251 CNS -82.4% [100 µM] | PC-3 prostate -64.1% [100 µM] | SK-MEL-5 melanoma -92.1% [100 µM] | UACC-62 melanoma -91% [100 µM] | LOX IMVI melanoma -83.6% [100 µM] | SK-MEL-28 melanoma -89.1% [100 µM] | SK-MEL-2 melanoma -89.5% [100 µM] | EKVX NSCLC -79.1% [100 µM] | SN12C renal -91.5% [100 µM] | UO-31 renal -94.4% [100 µM] | TK-10 renal -90.6% [100 µM] | ACHN renal -97.8% [100 µM] | CAKI-1 renal -96.4% [100 µM] | A498 renal -93.4% [100 µM] | CCRF-CEM leukemia -11.1% [100 µM] | MOLT-4 leukemia -35.4% [100 µM]

O=C1Nc2ccccc2/C1=C/C(=O)c1ccc(N2CCCC2)cc1
inactive: HCT-15 colon 23.1% | SNB-75 CNS 23.3% | SNB-19 CNS 57.2% | PC-3 prostate 38.2% | SK-MEL-5 melanoma 65.2% | UACC-62 melanoma 34.5% | SK-MEL-28 melanoma 76.5% | SK-MEL-2 melanoma 58.7% | EKVX NSCLC 76.1% | SN12C renal 15.6% | UO-31 renal 47.1% | TK-10 renal 42.8% | ACHN renal 30.7% | CAKI-1 renal 18.1% | A498 renal 65.8% | CCRF-CEM leukemia 10.4%
active: HT29 colon -9.76% | U251 CNS 4.98% | LOX IMVI melanoma -17% | MOLT-4 leukemia 3.55%

Brc1ccc(-c2nnc3c4[nH]ccc4ncn23)cc1
inactive: HCT-15 colon 88.6% | HT29 colon 94.9% | SNB-75 CNS 95.6% | SNB-19 CNS 95.5% | U251 CNS 100% | PC-3 prostate 90.6% | SK-MEL-5 melanoma 93.3% | UACC-62 melanoma 72% | LOX IMVI melanoma 85.4% | SK-MEL-28 melanoma 114% | SK-MEL-2 melanoma 92.2% | EKVX NSCLC 77.5% | SN12C renal 90.5% | UO-31 renal 58.6% | TK-10 renal 89.4% | ACHN renal 78.7% | CAKI-1 renal 87.3% | A498 renal 70.6% | CCRF-CEM leukemia 97.3% | MOLT-4 leukemia 77.2%

CC[C@]1(O)CC2CN(CCc3c([nH]c4ccccc34)[C@@](C(=O)OC)(c3cc4c(cc3OC)N(C=O)[C@H]3[C@@](O)(C(=O)OC)[C@H](OC(C)=O)[C@]5(CC)C=CCN6CC[C@]43[C@@H]65)C2)C1 (some centres undefined)
active: HT29 colon 4.12% | U251 CNS 8.14% | SK-MEL-5 melanoma -38% | A498 renal -17.9% | CCRF-CEM leukemia 2.51%
inactive: HCT-15 colon 16% | SNB-75 CNS 38.7% | SNB-19 CNS 43.8% | PC-3 prostate 35.1% | UACC-62 melanoma 35.6% | LOX IMVI melanoma 26% | SK-MEL-28 melanoma 61% | SK-MEL-2 melanoma 18.8% | EKVX NSCLC 47.4% | SN12C renal 26.6% | UO-31 renal 56.3% | TK-10 renal 74.2% | ACHN renal 34.4% | CAKI-1 renal 48.9% | MOLT-4 leukemia 21.6%

Cn1cc(-c2noc(C(=O)c3cn(C)c4ncccc34)n2)c2ccccc21
inactive: HCT-15 colon 65.2% | HT29 colon 102% | SNB-75 CNS 60.4% | SNB-19 CNS 93.1% | U251 CNS 89.2% | PC-3 prostate 87% | SK-MEL-5 melanoma 87.9% | UACC-62 melanoma 91.8% | LOX IMVI melanoma 94.8% | SK-MEL-28 melanoma 100% | SK-MEL-2 melanoma 107% | EKVX NSCLC 60.6% | SN12C renal 95% | UO-31 renal 75.9% | TK-10 renal 26.5% | CAKI-1 renal 86.2% | A498 renal 69.9% | CCRF-CEM leukemia 98.1% | MOLT-4 leukemia 95.6%
